Measurements reported in publication PMC4336329 (PLoS ONE, 2015).
Among all 310,000 compounds or so, about 14,000 (4.5%) showed an effect of 50% or more. Effects have a minus sign here. For the sample, strong results were picked, then their nearest neighbours and some compounds at random.

Target: human ether-à-go-go-related gene (hERG) potassium channel (human, UniProt Q12809)
Assay: primary screen, population patch clamp on CHO cells stably expressing hERG; higher = less effect of the substance
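Further: peak tail current of the secondary pulse compared with the same well before compound.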

Chain of human ether-à-go-go-related gene (hERG) potassium channel (Q12809 whole entry, looked up): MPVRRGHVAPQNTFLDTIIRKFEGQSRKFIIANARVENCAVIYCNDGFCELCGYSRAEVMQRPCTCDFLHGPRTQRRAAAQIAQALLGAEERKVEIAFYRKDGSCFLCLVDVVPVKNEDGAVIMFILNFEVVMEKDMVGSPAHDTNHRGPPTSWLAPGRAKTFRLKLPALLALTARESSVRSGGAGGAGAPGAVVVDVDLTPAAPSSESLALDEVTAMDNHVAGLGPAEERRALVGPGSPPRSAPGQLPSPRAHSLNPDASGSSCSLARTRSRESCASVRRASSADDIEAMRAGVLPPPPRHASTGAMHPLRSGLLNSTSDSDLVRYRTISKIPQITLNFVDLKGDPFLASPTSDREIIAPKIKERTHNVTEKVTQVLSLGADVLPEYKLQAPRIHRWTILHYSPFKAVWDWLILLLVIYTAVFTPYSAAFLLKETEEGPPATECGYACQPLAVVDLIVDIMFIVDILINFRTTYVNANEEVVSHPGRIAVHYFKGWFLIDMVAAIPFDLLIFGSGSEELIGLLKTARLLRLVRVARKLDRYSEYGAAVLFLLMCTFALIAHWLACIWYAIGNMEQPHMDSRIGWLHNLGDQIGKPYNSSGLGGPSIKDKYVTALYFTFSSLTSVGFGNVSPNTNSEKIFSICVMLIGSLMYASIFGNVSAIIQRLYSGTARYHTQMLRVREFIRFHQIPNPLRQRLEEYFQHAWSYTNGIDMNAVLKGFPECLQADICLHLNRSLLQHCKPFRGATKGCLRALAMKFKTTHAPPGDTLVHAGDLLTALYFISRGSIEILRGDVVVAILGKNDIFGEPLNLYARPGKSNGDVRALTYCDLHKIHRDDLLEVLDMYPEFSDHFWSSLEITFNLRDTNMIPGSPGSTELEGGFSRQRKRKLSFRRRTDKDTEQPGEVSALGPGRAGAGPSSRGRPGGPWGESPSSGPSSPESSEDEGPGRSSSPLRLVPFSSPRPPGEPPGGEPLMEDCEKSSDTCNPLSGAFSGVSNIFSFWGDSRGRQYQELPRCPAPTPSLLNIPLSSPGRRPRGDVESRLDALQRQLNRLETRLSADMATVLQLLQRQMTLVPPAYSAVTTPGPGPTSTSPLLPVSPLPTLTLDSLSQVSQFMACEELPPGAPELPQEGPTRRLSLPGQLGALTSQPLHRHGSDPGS

In order of rising “hERG current change (%, negative = inhibition) at 10uM” value:
1. O=C(O)C(=O)O.O=C(c1ccccc1)c1ccc(OCCOCCN2CCN(Cc3ccccc3)CC2)cc1  -78.9%
2. CCn1c(N)[n+](CC(=O)Nc2ccc(SC(F)F)cc2)c2ccccc21.[Cl-]  -78.4%
3. O=C(CN1CCN(S(=O)(=O)c2ccc(Cl)cc2)CC1)Nc1ccc(F)cc1F  -78.3%
4. CC1CCN(CCCCOc2ccc(C(=O)c3ccccc3)cc2)CC1.O=C(O)C(=O)O  -77%
5. O=C(CN1CCN(S(=O)(=O)c2ccc(Br)cc2)CC1)Nc1ccc(F)cc1F  -73.5%
6. COc1cccc(CNC(=O)C2CCN(Cc3cnn(-c4ccccc4)c3-n3cccc3)CC2)c1  -71.3%
7. O=C(O)C(=O)O.O=C(c1ccccc1)c1ccc(OCCCN2CCCC2)cc1  -70.6%
8. O=C(CN1CCN(S(=O)(=O)c2ccc(Br)cc2)CC1)Nc1ccc(F)cc1  -67.8%
9. O=C(O)C(=O)O.O=C(c1ccccc1)c1ccc(OCCCN2CCCCC2)cc1  -66.4%
10. CCCOc1ccc(C(=O)C(CN2CCCC2)c2ccccc2)cc1.Cl (stereo not shown)  -65.8%
11. Cc1ccc(CNC(=O)C2CCCN(Cc3cnn(-c4ccccc4)c3-n3cccc3)C2)cc1 (stereo not shown)  -65.3%
12. O=C(CN1CCN(S(=O)(=O)c2ccc(F)cc2)CC1)Nc1ccc(Cl)cn1  -62.7%
13. CCCCOc1ccc(C(=O)CCN2CCCCC2)cc1.Cl  -61.5%
14. O=C(CN1CCN(S(=O)(=O)c2ccc(F)cc2)CC1)Nc1ccc(F)cc1F  -60.3%
15. CCCOc1ccc(C(=O)OCCN2CCCCC2)c(O)c1.Cl  -58.7%
16. O=C(O)C(=O)O.O=C(c1ccccc1)c1ccc(OCCCCN2CCCCC2)cc1  -52.6%
17. O=C(NCCC1=CCCCC1)C1CCN(Cc2cnn(-c3ccccc3)c2-n2cccc2)CC1  -51.8%
18. O=C(NCc1ccc2c(c1)OCO2)C1CCN(Cc2cnn(-c3ccccc3)c2-n2cccc2)CC1  -49.2%
19. N#Cc1nc(COc2cccc(Cl)c2)oc1N1CCCC1  -47.5%
20. CC1CCN(CCOc2ccc(C(=O)c3ccccc3)cc2)CC1.O=C(O)C(=O)O  -47.5%
21. COc1cccc(NC(=O)C2CCN(Cc3cnn(-c4ccccc4)c3-n3cccc3)CC2)c1  -45.5%
22. COc1ccc(Cl)cc1NC(=O)CN1CCN(S(=O)(=O)c2ccc(F)cc2)CC1  -43.8%
23. CC(C)COc1ccc(C(=O)CCN2CCCCC2)cc1.Cl  -41.4%
24. CCOc1ccc(C(=O)CCN2CCCCCC2)cc1.Cl  -38.4%
25. CCCOc1ccc(C(=O)CCN2CCCCC2)cc1.Cl  -31.6%
26. COC(=O)c1ccc(NC(=O)CN2CCN(S(=O)(=O)c3ccc(Br)cc3)CC2)cc1  -31.4%
27. COc1ccc(C)cc1NC(=O)CN1CCN(S(=O)(=O)c2ccc(Br)cc2)CC1  -30.5%
28. O=C(Cc1ccccc1)Nc1ccc(SC(F)F)cc1  -29.7%
29. O=C(CN1CCN(S(=O)(=O)c2ccccc2)CC1)Nc1ccc(Cl)cn1  -29.5%
30. CCN(CC(=O)NCc1ccc(Cl)cc1)C(=O)c1cc(S(=O)(=O)NCc2ccccc2)ccc1C  -25.6%
31. CC(C)COc1ccc(C(=O)OCCN2CCOCC2)c(O)c1.Cl  -25.2%
32. O=C(NCc1ccccn1)C1CCCN(Cc2cnn(-c3ccccc3)c2-n2cccc2)C1 (stereo not shown)  -24.5%
33. O=C(NC1CC1)C1CCN(Cc2cnn(-c3ccccc3)c2-n2cccc2)CC1  -23.5%
34. O=CN1CC(=O)N(c2ccccc2)c2c([nH]c3ccccc23)C1  -23.2%
35. COc1cc(NC2c3ccccc3C(=O)N2Cc2ccc3c(c2)OCO3)cc(OC)c1 (stereo not shown)  -22.4%
36. CC(=O)c1ccc(OCCCN2CCCCC2)cc1.O=C(O)C(=O)O  -22.2%
37. CC(C)OC(=O)Nc1ccc2c(c1)N(C(=O)CCN(C)C)c1ccccc1CC2.Cl  -20.8%
38. O=C(CNCc1ccc(Cl)cc1)NCc1ccco1.O=C(O)C(=O)O  -17.3%
39. CC(C)c1ccc(S(=O)(=O)N2CCN(CC(=O)Nc3ccc(Cl)cc3F)CC2)cc1  -15.9%
40. Cc1cc(NC(=O)CN2CCN(S(=O)(=O)c3ccc(Cl)cc3)CC2)no1  -15.4%
41. CSc1cccc(NC(=O)CCS(=O)(=O)c2cccc3nonc23)c1  -15.1%
42. CC(NC(=O)c1ccco1)C1CCCO1 (stereo not shown)  -12.7%
43. O=C(NCC1CCCO1)C1CCCN(Cc2cnn(-c3ccccc3)c2-n2cccc2)C1 (stereo not shown)  -11.2%
44. COc1ccc(CN(C)Cc2nc(Cc3ccccc3Cl)no2)cc1OC  -10.9%
45. CCCCOc1ccc(C(=O)N2CCC(C)CC2)cc1  -9.48%
46. CC(C)NC(=O)C1CCN(Cc2cnn(-c3ccccc3)c2-n2cccc2)CC1  -8.99%
47. CCCOc1ccc(C(=O)C(CN2CCOCC2)c2ccccc2)cc1 (stereo not shown)  -8.97%
48. CCOc1ccccc1NC(=O)CC1NCCNC1=O (stereo not shown)  -8.89%
49. COCCNc1nnnc2c1sc1nc(N3CCOCC3)c3c(c12)CC(C)(C)OC3  -7.85%
50. O=C(O)/C=C/C(=O)Nc1ccc(Cl)cc1C(=O)c1ccccc1  -7.6%
51. C=CCC1Cc2c(Br)cccc2C(CC=C)N1 (stereo not shown)  -7.3%
52. O=C(O)C(=O)O.c1ccc(OCCCN2CCCC2)cc1  -7.18%
53. CC1=CC(C)(C)N(C(=O)CSc2nnc(N)s2)c2cc(C)c(C)cc21  -6%
54. O=C(O)C(=O)O.c1ccc(CN2CCN(CCOCCOc3ccc4c(c3)CCC4)CC2)cc1  -5.19%
55. O=C(COC(=O)CCC(=O)c1ccc(F)cc1)Nc1ccc2[nH]c(=O)[nH]c2c1  -3.65%
56. CC[N+](CC)(CC)CC(=O)Nc1ccc(SC(F)F)cc1.[Cl-]  -3.41%
57. COc1ccc(C)cc1-n1c(SCC(=O)Nc2cc(C)on2)nc2sc(C)c(C)c2c1=O  -2.19%
58. O=C(O)CSc1cc(C(=O)c2ccccc2O)cn2c(=O)c3c(-c4ccccc4)csc3nc12  -1.71%
59. CCCCOc1ccc(C(=O)C(CN2CCOCC2)c2ccccc2)cc1 (stereo not shown)  -1.42%
60. COc1ccc(/C=N/NC(=O)c2c(C)nc3ccc(Br)cn23)cc1OC  -0.597%
61. CC(=O)Nc1nc2ccccc2[nH]1  -0.326%
62. CN(CC(=O)Nc1ccccc1C(F)(F)F)C(=O)COc1ncnc2ccccc12  1.42%
63. COc1ccc(OCC(O)Cn2c(Nc3ccccc3)nc3c2c(=O)n(C)c(=O)n3C)cc1 (stereo not shown)  2.94%
64. Cc1cc(OCC(=O)NCCc2c[nH]c3ccccc23)c2c(C)c(C)c(=O)oc2c1  3.37%
65. CCOc1ccc(N2CC(NC(=O)c3cccc4ccccc34)CC2=O)cc1 (stereo not shown)  3.75%
66. O=C(O)c1ccccc1NC(=O)N1C[C@H]2C[C@@H](C1)c1cccc(=O)n1C2  3.86%
67. COc1cc(C(=O)OCCN2CCCCC2)ccc1O.Cl  3.87%
68. COc1ccc(/C=N/N=C2\SC(CC(=O)O)C(=O)N2c2ccccc2)c(OC)c1 (stereo not shown)  4.13%
69. CCc1ccc(OCCOCCN2CCN(C)CC2)cc1.O=C(O)C(=O)O  4.8%
70. COC(=O)Cn1c(=NC(=O)CCS(=O)(=O)c2ccccc2)sc2c(OC)ccc(OC)c21  6.2%
71. COc1ccc(CCNC(=O)CSc2nn3c(=O)c(C)nnc3s2)cc1OC  6.31%
72. COC(=O)c1ccccc1NC(=O)COC(=O)c1cccnc1  6.42%
73. CC(C)CCNC(=O)c1cc(-c2ccco2)nc2ccccc12  6.45%
74. NS(=O)(=O)c1ccc(NC(=O)CN2CCN(S(=O)(=O)c3ccc(F)cc3)CC2)cc1  7.15%
75. Cc1ccccc1CSc1nnc(-c2cnccn2)n1C  7.84%
76. O=C(COC(=O)c1ccc(S(=O)(=O)N2CCCC2)cc1)Nc1ccc(F)cc1F  9.22%
77. O=C(Nc1ccc(F)cc1F)NC1CCN(S(=O)(=O)c2ccc(F)cc2)CC1  9.78%
78. Cc1cccc(OCc2n[nH]c(=S)n2-c2ccccc2)c1  10.1%
79. COC1=CC=C2[C@H]3Cc4ccc(OC)c5c4[C@@]2(CCN3C)[C@H]1O5.Cl  10.3%
80. Cc1cc(C)n(C(=O)CNC(=O)c2ccco2)n1  11.9%
81. CC(=O)Nc1ccc(C(=O)OCC(=O)NCc2ccccc2)cc1  11.9%
82. Cc1sc2ncnc(NCCc3ccc(S(N)(=O)=O)cc3)c2c1C  12.6%
83. O=C(Cc1ccsc1)NCc1ccccc1F  17.1%
84. CCc1noc(C)c1C(=O)NNC(=O)c1ccccc1F  21%
85. CN(C)c1nc(NCc2ccccc2)nc(N/N=C/c2cccc(Br)c2)n1  29.7%
